# Assay results taken from PubChem BioAssay (EPA / NIEHS).
# The source made the active and inactive calls. How the source made its calls: active means hit-call score of the fitted dose curve at least 0.9, where 1 is the maximum; inactive means score below 0.9.
# Test: Tanguay_ZF_120hpf_EDEM: Oregon State University Tanguay Lab 120 Hour Post-fertilization zebrafish Assay for Edema Malformation (AID 2284400)
# Experimental: Tanguay_ZF_120hpf is a whole embryo, multiplexed endpoint assay using zebrafish larvae exposed for 120 hours post fertilization on a 96-well plate.Tanguay_ZF_120hpf_EDEM is one of one assay component(s) measured or calculated from the Tanguay_ZF_120hpf assay. It is designed to make measurements of zebrafish development as detected with brightfield microscopy of developing zebrafish embryos.Data from the assay component Tanguay_ZF_120hpf_EDEM was analyzed into 1 assay endpoints. This assay endpoint, Tanguay_ZF_120hpf_EDEM, was analyzed in the positive analysis fitting direction relative to DMSO as the negative control and baseline of activity. Using a type of morphology reporter, gain-of-signal activity can be used to understand changes in developmentals as they relate to the whole embryo. To generalize the intended target to other relatable targets, this assay endpoint is annotated to the zebrafish development intended target family, where the subfamily is embryonic edema.
# Zebrafish husbandry: Tropical 5D wild-type adult zebrafish were housed in at an approximate density of 1000 per 100 gallon tank at the Sinnhuber Aquatic Research Laboratory, Oregon State University, Corvallis, OR. Each tank was kept at standard laboratory conditions of 28C on a 14-h light/10-h dark photoperiod in fish water consisting of reverse osmosis water supplemented with a commercially available salt (Instant Ocean). Spawning funnels were placed into the tanks the night prior, and embryos were collected and staged. To increase bioavailability, the chorion was enzymatically removed using pronase (63.6mg/ml, >/= 3.5U/mg, Sigma-Aldrich: P5147) at 4 hours post fertilization (hpf) using a custom automated dechorionator.Chemical exposures: Six hpf dechorionated embryos were placed 1 embryo per well in a 96-well plate prefilled with 90 ul of EM using automated embryo placement systems (AEPS). Ten microliters of each row of dilution plate 2 was added to 2 exposure plates. The final DMSO concentration used was 0.64% (vol/vol). Thirty-two embryos were also exposed to 5uM trimethyltin chloride (positive control). Plates were sealed to prevent evaporation and foil covered to reduce light exposure and kept in a 28C incubator. Embryos were statically exposed until 120 hpf. At 24 hpf, embryos were assessed for photomotor response using a custom photomotor response analysis tool (PRAT) and for developmental toxicity endpoints (MO24: mortality at 24 hpf, DP: developmental progression, SM: spontaneous movement, and NC: notochord distortion). At 120 hpf, locomotor activity was measured using Viewpoint Zebralab and assessed for 13 endpoints. Zebrafish acquisition and analysis program (ZAAP), a custom program designed to inventory, acquire, and manage zebrafish data, was used to collect developmental endpoints as either present or absent (i.e., binary responses were recorded). If mortality occurred for an embryo (at either 24 or 120 hpf), the non-mortality endpoints were not measured.
SMILES,outcome,AC50
FC(F)(F)COC(OCC(F)(F)F)OCC(F)(F)F,inactive,
FC(F)C(F)(F)COCC1CO1 (stereo not given),inactive,
NCC(F)(F)C(F)(F)C(F)(F)C(F)(F)F,inactive,
OCCC(F)(F)C(F)(F)C(F)(F)C(F)(F)F,inactive,
FC(F)=C(F)C(F)(F)C(F)(F)C(F)(F)C(F)(F)C(F)(F)C(F)(F)F,inactive,
O=S(=O)(O)CCC(F)(F)C(F)(F)C(F)(F)C(F)(F)C(F)(F)C(F)(F)F,inactive,
FC(F)(F)C(F)(F)C(F)(F)C(F)(F)C(F)(F)C(F)(F)I,inactive,
C[Si](C)(C)C(F)(F)C(F)(F)C(F)(F)F,inactive,
O=C(Cl)C(F)(F)C(F)(F)C(F)(F)C(=O)Cl,inactive,
OC(O)(C(F)C(O)(O)C(F)(F)F)C(F)(F)F,,66.9 µM (active)
